PubChem BioAssay (NCATS)
Inconclusive results are not listed. The source made the active and inactive calls. Calls come from the whole dose curve; as a rule, active = well fitted inhibition curve with a large enough effect; inconclusive = small, poorly fitted or top-dose-only effect; inactive = flat fitted curve, though single readings scatter.

Test: P-glycoprotein substrates identified in KB-8-5-11 adenocarcinoma cell line, qHTS therapeutic library screen (AID 1346987); note: nearly all actives have a fitted effect of over 65% in size
Details: KB-8-5-11 (P-gp overexpressing) viability, CellTiter-Glo, 72 h; series mostly up to 44.5 µM; activity change, negative = cytotoxicity: at the top concentration
Method in brief: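 Compounds are pinned in dose-response onto KB-8-5-11 cells (500 cells/well, colchicine-free medium) and left 72 h at 37 degree C. CellTiter-Glo luminescence then yields AC50 values.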
% is set by controls: 0 for no effect and ±100 for the full control effect; potency is the fitted concentration of half-maximal effect.

Compound | Potency | outcome | activity change, negative = cytotoxicity
COc1cc(Nc2nc3c(s2)CCCC3c2ccc(F)cc2)ccc1-n1cnc(C)c1 (stereo unspecified) | 20.6 µM (active) | – | –
C[C@@H]1CC[C@]2(C(=O)O[C@@H]3O[C@H](CO)[C@@H](O)[C@H](O)[C@H]3O)CC[C@]3(C)C(=CCC4[C@@]5(C)C[C@@H](O)[C@H](O)[C@](C)(C(=O)O)C5CC[C@]43C)[C@@H]2[C@]1(C)O (stereo partly specified) | – | inactive [at 17.3 µM] | –
C/C=C1\[C@H](O[C@@H]2O[C@H](CO)[C@@H](O)[C@H](O)[C@H]2O)OC=C(C(=O)OC)[C@H]1CC(=O)O | – | – | 5.74% [at 17.3 µM] (inactive)
CC1=C(C(=O)O)/C(=C\CO[C@@H]2O[C@H](CO)[C@@H](O)[C@H](O)[C@H]2O)C(OC(=O)/C=C/c2ccc(O)cc2)C1 (stereo partly specified) | – | inactive [at 17.3 µM] | –
O=C(O)C(O[C@@H]1O[C@H](CO[C@@H]2O[C@H](CO)[C@@H](O)[C@H](O)[C@H]2O)[C@@H](O)[C@H](O)[C@H]1O)c1ccccc1 (stereo partly specified) | – | inactive [at 17.3 µM] | –
C#CCN(Cc1cc2c(=O)[nH]c(C)nc2cc1Br)c1ccc(C(=O)NCc2cccnc2)cc1 | 0.259 µM (active) | – | –
Cc1ccc(S(=O)(=O)c2ccc([N+](=O)[O-])o2)cc1 | 4.61 µM (active) | – | –
O=C(O)CC1CCC(c2ccc(-c3ccc4nc(C(=O)NCc5ccc(OC(F)(F)F)cc5)cn4c3)cc2)CC1 (stereo unspecified) | – | – | -9.99% (inactive)
COc1c(Nc2ncc(Cl)c(N[C@H]3[C@@H](C(N)=O)[C@@H]4C=C[C@H]3C4)n2)ccc2c1CC[C@@H](N1CCOCC1)CC2 | 8.2 µM (active) | – | –
CC(C)(C)NCCCNC(=O)c1cccc(Br)c1 | – | – | 3.58% (inactive)
CNC(=S)NS(=O)(=O)c1cc(CCNC(=O)c2cc(Cl)ccc2OC)ccc1OC | – | – | 8.16% (inactive)
COc1ccc([C@@]2(O)c3c(ccc4c3OC(C)(CCC=C(C)C)C=C4)NC(=O)[C@@H]2OC)cc1 (stereo partly specified) | – | – | 0.889% [at 17.3 µM] (inactive)
CN(C)c1nc(NC2CCC(NCCc3ccc(Br)cc3OC(F)(F)F)CC2)nc2ccccc12 (stereo unspecified) | 4.61 µM (active) | – | –
C=C[C@H]1[C@H](O[C@@H]2O[C@H](CO)[C@@H](O)[C@H](O)[C@H]2O)OC=C(C(=O)OC)[C@H]1C[C@@H]1c2cc(O)c(O)cc2CCN1C(C)=O | – | – | 5.06% [at 17.3 µM] (inactive)
CCCC1(c2ccccc2)NC(=O)N(CC(=O)N(C)Cc2c(F)cccc2Cl)C1=O (stereo unspecified) | – | – | -35.4% (inactive)
CC(C)(C#N)c1ccc(N2C(=O)OCc3cnc4ccc(-c5cnc6ccccc6c5)cc4c32)cc1 | 3.66 µM (active) | – | –

Compound | Potency | outcome | activity change, negative = cytotoxicity
Cc1cc(-c2cc(O)ccc2Cl)cc2nnc(Nc3ccc(OCCN4CCCC4)cc3)nc12 | 4.61 µM (active) | – | –
CC[C@]1(O)CC2CN(CCc3c([nH]c4ccccc34)[C@@](C(=O)OC)(c3cc4c(cc3OC)N(C)[C@H]3[C@@](O)(C(=O)OC)[C@H](OC(C)=O)[C@]5(CC)C=CCN6CC[C@]43[C@@H]65)C2)C1 (stereo partly specified) | 1.03 µM (active) | – | –
CCOC(=O)Nc1cc(-c2ccc(C)c(NS(C)(=O)=O)c2)nn2c(C)nnc12 | 14.6 µM (active) | – | –
COc1ccc2cc(C(C)C(=O)Oc3ccc(C(N)=S)cc3)ccc2c1 (stereo unspecified) | – | – | 6.8% (inactive)
COc1cc(/C=C/C(=O)OC[C@H]2O[C@@](CO)(O[C@H]3O[C@H](CO)[C@@H](O)[C@H](O)[C@H]3O)[C@@H](OC(=O)/C=C/c3ccc(O)c(OC)c3)[C@@H]2O)ccc1O | – | – | -7.23% [at 17.3 µM] (inactive)
N[C@@]1(C(=O)O)CC[C@H]2[C@H](C(=O)O)[C@H]21 | – | inactive | –
Cc1cc(C(N)=O)ccc1-n1c(CCC(=O)O)ccc1-c1ccc(-n2ccnc2)cc1 | – | inactive | –
CC1(C)CCCC2(C)C1CC(=O)C13CC(CCC12)C(O)(CO)C3 (stereo unspecified) | – | – | -21.3% (inactive)
C=C(CO[C@@H]1O[C@H](CO[C@@H]2OC[C@](O)(CO)[C@H]2O)[C@@H](O)[C@H](O)[C@H]1O)C1Cc2cc(C(C)=O)ccc2O1 (stereo partly specified) | – | – | 8.42% [at 17.3 µM] (inactive)
CC(C)Oc1ccc(C(=O)NC(CNC(=O)CN(C)C)Cc2ccc(-c3cn4cccc(C(C)O)c4n3)cc2)cc1Cl (stereo unspecified) | 6.51 µM (active) | – | –
CCC(C)C(=O)OC1CC(C)C=C2C=CC(C)C(CCC(O)CC(O)CC(=O)O)C21 (stereo unspecified) | – | – | -12.7% [at 17.3 µM] (inactive)
CC1C=CC2CCCCC2C1CCC1CC(O)CC(=O)O1 (stereo unspecified) | – | – | 9.37% (inactive)
CCNC(=O)Nc1ncc(-c2cc(-c3c(C)cc(OC)cc3C)nc(-c3cnccn3)n2)s1 | – | – | -2.31% (inactive)
C/C=C1\[C@H](O[C@@H]2O[C@H](CO)[C@@H](O)[C@H](O)[C@H]2O)OC=C(C(=O)OC)[C@H]1CC(=O)OC[C@H]1O[C@@H](OCCc2ccc(O)cc2)[C@H](O)[C@@H](O)[C@@H]1O | – | – | -0.742% [at 17.3 µM] (inactive)
O=C(Nc1ccccc1)N1CCN(Cc2ccc3ccccc3n2)CC1 | – | – | -11.9% (inactive)
